Our source for the Potency and outcome values is PubChem BioAssay (Tox21).

The nature of experiment [1]: qHTS assay to identify small molecule antagonists of the estrogen receptor alpha (ER-alpha) signaling pathway using the BG1 cell line in the presence of 0.1 nM 17-beta-estradiol - cell viability counter screen (AID 1259241). Also: nearly all actives have a fitted effect of over 40% in size. The method, boiled down:
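Live-cell protease activity (CellTiter-Fluor fluorescence, 30 min) was read in the same wells after VM7Luc4E2 cells had been exposed to compounds with 0.1 nM 17beta-estradiol for 22 hr at 37C.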
A general note: qHTS replaces the single test concentration by a dilution series.

Experiment [2] is described as follows: qHTS assay to identify small molecule antagonists of the androgen receptor (AR) signaling pathway using the MDA cell line in the presence of 0.5 nM R1881 - cell viability counter screen (AID 1259242). Also: nearly all actives have a fitted effect of over 45% in size. The essentials:
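Concentration-response screen of compounds for toxicity in MDA-kb2 reporter cells: 16 hr at 37C with 0.5 nM R1881, endpoint live-cell protease fluorescence measured in the reporter wells.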

The target of experiment [3] is Androgen receptor (Homo sapiens) (UniProt P10275). The experiment in a line: qHTS assay to identify small molecule antagonists of the androgen receptor (AR) signaling pathway using the MDA cell line in the presence of 0.5 nM R1881 (AID 1259243). Also: nearly all actives have a fitted effect of over 50% in size. The method, boiled down:
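With R1881 held at 0.5 nM (final), compound effects on MMTV-luciferase expression in MDA-kb2 cells were scored by luminescence after a 16 hr, 37C incubation.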

In experiment [4] the target is Estrogen receptor (Homo sapiens) (UniProt P03372). The experiment in a line: qHTS assay to identify small molecule antagonists of the estrogen receptor alpha (ER-alpha) signaling pathway using the BG1 cell line in the presence of 0.1 nM 17-beta-estradiol (AID 1259244). Also: nearly all actives have a fitted effect of over 50% in size. The method, boiled down: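 Compounds were tested against 0.1 nM (final) 17beta-estradiol in VM7Luc4E2 cells, which express full-length ER-alpha and an ERE-luciferase reporter; luminescence was recorded following 22 h exposure.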
Sequence of Estrogen receptor (Homo sapiens) (P03372 whole entry, looked up): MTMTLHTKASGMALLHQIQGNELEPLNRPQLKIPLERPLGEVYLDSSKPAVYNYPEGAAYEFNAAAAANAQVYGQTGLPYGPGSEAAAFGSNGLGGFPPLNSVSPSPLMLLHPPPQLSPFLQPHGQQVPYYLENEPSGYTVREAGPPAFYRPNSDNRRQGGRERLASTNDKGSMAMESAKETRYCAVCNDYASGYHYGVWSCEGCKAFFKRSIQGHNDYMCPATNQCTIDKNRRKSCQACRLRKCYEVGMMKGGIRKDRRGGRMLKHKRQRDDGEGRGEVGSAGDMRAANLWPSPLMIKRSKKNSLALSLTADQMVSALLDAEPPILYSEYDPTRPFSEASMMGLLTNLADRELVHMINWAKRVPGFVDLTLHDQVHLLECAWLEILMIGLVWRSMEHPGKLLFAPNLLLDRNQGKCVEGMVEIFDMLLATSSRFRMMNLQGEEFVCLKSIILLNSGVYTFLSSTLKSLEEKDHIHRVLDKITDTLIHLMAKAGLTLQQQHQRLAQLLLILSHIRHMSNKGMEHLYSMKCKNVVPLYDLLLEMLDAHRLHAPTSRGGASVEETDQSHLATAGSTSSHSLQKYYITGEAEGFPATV

A short description of experiment [5]: qHTS assay to identify small molecule phospholipidosis (PLD) inducers (AID 1259344; active = well fitted curve in the direction sought with a large enough effect; an effect the other way counts as inactive or inconclusive). The method, boiled down: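 After 4 h attachment on collagen I, HepG2 cells were dosed with compound alongside LipidTOX Red, kept 24 h at 37 C, fixed, and imaged for lamellar phospholipid pits.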
The nature of experiment [6]: qHTS assay to identify small molecule HDAC inhibitors (AID 1259364).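 Also: wild-type HCT-116 cells with endogenous class I/II HDAC activity; top concentration of the series differs between compounds; nearly all actives have a fitted effect of over 45% in size.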 The essentials:
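Screening used wild-type human colon HCT-116 cells incubated overnight, dosed with compounds for 2 hours, and assayed with a homogeneous luminogenic HDAC I/II reagent for 30 minutes at room temperature.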

Experiment [7] can be described thus: qHTS assay to identify small molecule HDAC inhibitors - cell viability counter screen (AID 1259365). Also: series mostly up to about 92 µM; nearly all actives have a fitted effect of over 50% in size. The method, boiled down:
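HCT-116 (wild type), 1,500 cells/well, overnight 37C/5% CO2; compound in DMSO 2hr; CellTiter-Glo 30min RT; luminescence read.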

Experiment [8] in a line: qHTS assay to identify small molecule agonists of the sonic hedgehog signaling (Shh) pathway - cell viability counter screen (AID 1259366). Also: nearly all actives have a fitted effect of over 50% in size. The method, boiled down:
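CellTiter-Fluor fluorescence read-out, 1 hr at 37C, added after 23hr compound exposure. Cells: 3T3 Gli1-Luc, an NIH/3T3 clone with stably integrated Gli1-Luc reporter, plated 4hr before compound.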

The nature of experiment [9]: qHTS assay to identify small molecule antagonists of the sonic hedgehog signaling (Shh) pathway - cell viability counter screen (AID 1259367). Also: nearly all actives have a fitted effect of over 55% in size. The essentials:
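Conditioned medium drove Shh signaling in 3T3 Gli1-Luc cells exposed to compounds at 37C and 5% CO2. Viability was determined from CellTiter-Fluor fluorescence, with reagent incubated 1 hr after 23 hr of treatment.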

The nature of experiment [10]: qHTS assay to identify small molecule agonists of the sonic hedgehog signaling (Shh) pathway (AID 1259368; calls by dose curve;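 also: NIH/3T3-derived 3T3Gli1-Luc cells carrying a stable Gli1-driven firefly luciferase reporter; series mostly up to about 92 µM; nearly all actives have a fitted effect of over 15% in size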). The method, boiled down: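 Hedgehog pathway agonism scored by increased firefly luciferase luminescence in 3T3Gli1-Luc cells treated 24 hr at 37 C; detection used a 30 min room-temperature reagent incubation.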
Experiment [11] deals with Estrogen receptor beta (Homo sapiens) (UniProt Q92731). The experiment can be described thus: qHTS assay to identify small molecule agonists of the estrogen receptor beta (ER-beta) signaling pathway (AID 1259377; active = well fitted activation curve with a large enough effect in the signal ratio in the repeat runs, not every such curve was filed as active; the % refers to the signal ratio). The method, boiled down:
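Beta-lactamase reporter readout: fluorescence of LiveBLAzer B/G FRET substrate after 2 h at room temperature, following 16 h compound treatment of ER-beta-UAS-bla HEK293T cells at 37C in 2% charcoal-stripped FBS medium.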

Experiment [12] shares this target. The experiment can be described thus: qHTS assay to identify small molecule antagonists of the estrogen receptor beta (ER-beta) signaling pathway (AID 1259378; active = well fitted inhibition curve with a large enough effect in the signal ratio in the repeat runs, not every such curve was filed as active; the % refers to the signal ratio). The essentials: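 ER-beta-UAS-bla HEK293T (GripTite) cells in 2% charcoal-stripped FBS medium were preincubated 6 hr at 37C, dosed with compound, then stimulated with 1 nM E2 (final) for 16 hr; beta-lactamase reporter read by B/G FRET fluorescence after 2 hr substrate loading.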

Experiment [13] can be described thus: qHTS assay to identify small molecule agonists of the androgen receptor (AR) signaling pathway in the presence of an antagonist - cell viability counter screen (AID 1259379).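 Also: MDA-kb2 human breast cancer cells carrying an MMTV luciferase reporter; series mostly up to about 92 µM; nearly all actives have a fitted effect of over 25% in size.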 The essentials:
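MDA-kb2 viability measured by CellTiter-Fluor fluorescence in the same wells as the luciferase signal; nilutamide 3.0uM final; 15-point compound titration; 16 hr at 37C.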

The nature of experiment [14]: qHTS assay to identify small molecule agonists of the estrogen receptor beta (ER-beta) signaling pathway - cell viability counter screen (AID 1259380). Also: nearly all actives have a fitted effect of over 30% in size. The method, boiled down: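 Measured: luminescence from CellTiter-Glo after 30 min at room temperature, added to wells already read for the LiveBLAzer FRET reporter (2 hr substrate); ER-beta-UAS-bla HEK293T cells had 16 hr compound treatment at 37C, 5% CO2.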

The target of experiment [15] is Androgen receptor (Homo sapiens) (UniProt P10275). The experiment can be described thus: qHTS assay to identify small molecule agonists of the androgen receptor (AR) signaling pathway in the presence of an antagonist (AID 1259381; calls by dose curve; also: nearly all actives have a fitted effect of over 15% in size). The method, boiled down:
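Luminescent ONE-Glo read, 30min at room temperature, follows 16hr compound exposure (15 concentrations) of MDA-kb2 cells at 37C, 0% CO2, with nilutamide added at 3.0uM final.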

Experiment [16] can be described thus: qHTS assay to identify small molecule antagonists of the estrogen receptor beta (ER-beta) signaling pathway - cell viability counter screen (AID 1259382). Also: nearly all actives have a fitted effect of over 55% in size. Also: potency is read from the fitted curve at half-maximal effect. The method, boiled down: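 Readout: luminescence, CellTiter-Glo, same wells as bla assay. System: ER-beta-UAS-bla GripTite HEK293T, 2% charcoal-stripped FBS. Exposure: compounds plus 1nM 17-beta-estradiol, 16 hr, 37C.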

Experiment [17] deals with Estrogen receptor (Homo sapiens) (UniProt P03372). The experiment in a line: qHTS assay to identify small molecule agonists of the estrogen receptor alpha (ER-alpha) signaling pathway in the presence of an antagonist (AID 1259383; calls by dose curve; also: top concentration of the series differs between compounds; nearly all actives have a fitted effect of over 15% in size). The method, boiled down:
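Quantitative HTS confirmation: compounds titrated at 15 concentrations onto estrogen-deprived VM7Luc4E2 cells carrying a four-ERE luciferase construct, with ICI-182,780 present at 10.0nM final. Signal is luminescence after 22hr exposure.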

The nature of experiment [18]: qHTS assay to identify small molecule agonists or antagonists of the thyroid stimulating hormone receptor (TSHR) signaling pathway - wild type cell line counter screen (AID 1259384; calls by dose curve). The essentials:
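Wild-type HEK293 cells were plated 18 h at 37 C/5% CO2, pin-dosed with compound plus Ro20-1724 medium, held 30 min at room temperature, then given cAMP-d2 and anti-cAMP-cryptate; fluorescence was read after 1 h. Fifteen concentrations, triplicate.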

The nature of experiment [19]: qHTS assay to identify small molecule antagonists of the sonic hedgehog signaling (Shh) pathway (AID 1259369; calls by dose curve; also: nearly all actives have a fitted effect of over 45% in size). The essentials: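 NIH/3T3 stable Gli1-Luc clone, 2,000 cells/well, 4hr settle; cpd + conditioned medium 24hr; Luc reagent 30min RT; luminescence.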
Experiment [20] deals with Thyrotropin receptor (Homo sapiens) (UniProt P16473). The experiment can be described thus: qHTS assay to identify small molecule antagonists of the thyroid stimulating hormone receptor (TSHR) signaling pathway (AID 1259385; calls by dose curve; also: nearly all actives have a fitted effect of over 20% in size). The method, boiled down:
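TSHR-HEK293 cells were plated and held 18 h at 37C/5% CO2, then given compound plus Ro20-1724 and stimulated with TSH at 1.5 ng/mL final. After 30 min at room temperature, cAMP was detected with cAMP-d2/anti-cAMP-cryptate (1 h) by fluorescence.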

Results filed as inconclusive are left out. Some structures have more than one record in an assay (separate samples or runs), and their calls can disagree. The source made the active and inactive calls. Unless noted, calls follow the shape of the dose curve; as a rule, active = well fitted curve in the direction sought with a large enough effect in the repeat runs; inconclusive = weak or mixed curves; inactive = no such curve, though single readings can be large; an effect the other way counts as inactive or inconclusive.

Sequence of Thyrotropin receptor (Homo sapiens) (P16473 whole entry, looked up): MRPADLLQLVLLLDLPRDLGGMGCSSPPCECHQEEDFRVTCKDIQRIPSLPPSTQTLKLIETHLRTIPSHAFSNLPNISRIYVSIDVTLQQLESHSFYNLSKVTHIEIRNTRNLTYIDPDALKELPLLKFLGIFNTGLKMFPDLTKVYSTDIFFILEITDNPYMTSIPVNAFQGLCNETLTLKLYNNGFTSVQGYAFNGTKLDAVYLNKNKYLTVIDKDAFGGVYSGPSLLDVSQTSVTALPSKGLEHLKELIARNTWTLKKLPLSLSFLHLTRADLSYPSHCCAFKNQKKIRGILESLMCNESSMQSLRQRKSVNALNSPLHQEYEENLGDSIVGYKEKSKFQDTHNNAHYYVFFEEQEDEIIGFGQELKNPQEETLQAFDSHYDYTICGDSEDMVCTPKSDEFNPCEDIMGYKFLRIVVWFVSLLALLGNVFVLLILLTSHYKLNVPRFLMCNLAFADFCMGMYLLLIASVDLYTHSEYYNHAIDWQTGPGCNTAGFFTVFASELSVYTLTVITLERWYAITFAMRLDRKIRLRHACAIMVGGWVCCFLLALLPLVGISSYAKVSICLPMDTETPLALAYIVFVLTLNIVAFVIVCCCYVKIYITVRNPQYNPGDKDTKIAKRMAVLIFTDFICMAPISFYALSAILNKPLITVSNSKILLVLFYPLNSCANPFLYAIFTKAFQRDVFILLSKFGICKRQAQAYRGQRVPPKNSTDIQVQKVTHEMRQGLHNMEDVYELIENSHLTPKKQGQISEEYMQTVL
Sequence of Estrogen receptor beta (Homo sapiens) (Q92731 whole entry, looked up): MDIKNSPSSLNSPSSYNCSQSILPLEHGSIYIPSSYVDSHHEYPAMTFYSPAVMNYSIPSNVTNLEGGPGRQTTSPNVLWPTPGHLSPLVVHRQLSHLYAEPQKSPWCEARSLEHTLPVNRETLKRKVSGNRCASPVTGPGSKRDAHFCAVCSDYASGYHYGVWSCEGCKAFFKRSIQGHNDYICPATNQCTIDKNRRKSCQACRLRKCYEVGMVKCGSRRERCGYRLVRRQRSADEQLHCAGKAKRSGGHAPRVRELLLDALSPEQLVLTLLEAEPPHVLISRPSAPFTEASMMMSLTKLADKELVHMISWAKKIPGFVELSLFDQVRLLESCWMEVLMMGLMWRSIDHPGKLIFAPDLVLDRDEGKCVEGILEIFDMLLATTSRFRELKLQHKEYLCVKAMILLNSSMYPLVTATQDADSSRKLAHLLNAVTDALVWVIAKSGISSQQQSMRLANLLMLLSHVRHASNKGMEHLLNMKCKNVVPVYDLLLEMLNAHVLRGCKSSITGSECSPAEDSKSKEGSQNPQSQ
Sequence of Androgen receptor (Homo sapiens) (P10275 whole entry, looked up): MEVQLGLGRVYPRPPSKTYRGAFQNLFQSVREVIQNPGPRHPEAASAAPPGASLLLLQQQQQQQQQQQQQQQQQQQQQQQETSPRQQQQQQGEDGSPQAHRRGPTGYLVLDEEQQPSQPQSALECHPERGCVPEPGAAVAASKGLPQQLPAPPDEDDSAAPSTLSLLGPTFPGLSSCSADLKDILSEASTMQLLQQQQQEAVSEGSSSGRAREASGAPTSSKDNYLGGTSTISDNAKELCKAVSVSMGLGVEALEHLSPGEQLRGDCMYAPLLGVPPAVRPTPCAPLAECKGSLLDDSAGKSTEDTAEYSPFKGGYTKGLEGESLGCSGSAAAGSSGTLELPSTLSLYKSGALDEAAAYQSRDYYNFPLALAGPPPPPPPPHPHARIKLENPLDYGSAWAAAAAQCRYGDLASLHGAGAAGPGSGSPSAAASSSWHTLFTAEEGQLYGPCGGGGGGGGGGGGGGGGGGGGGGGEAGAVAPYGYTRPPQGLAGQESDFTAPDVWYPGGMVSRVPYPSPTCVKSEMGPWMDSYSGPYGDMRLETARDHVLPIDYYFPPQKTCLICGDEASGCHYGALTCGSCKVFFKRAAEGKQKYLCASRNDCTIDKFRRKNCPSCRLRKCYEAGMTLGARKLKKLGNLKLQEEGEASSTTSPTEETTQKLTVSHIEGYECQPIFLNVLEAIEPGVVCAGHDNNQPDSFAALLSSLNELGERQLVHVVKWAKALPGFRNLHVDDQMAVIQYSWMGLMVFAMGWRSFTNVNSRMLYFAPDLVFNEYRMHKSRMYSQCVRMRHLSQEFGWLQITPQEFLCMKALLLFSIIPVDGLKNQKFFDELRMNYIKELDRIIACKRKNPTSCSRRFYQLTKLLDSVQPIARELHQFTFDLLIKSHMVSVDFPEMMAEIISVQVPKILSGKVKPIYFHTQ

Consider `COc1cc(C=O)ccc1O`, for which the Potency result in experiment [1], in experiment [2], in experiment [3], in experiment [4], in experiment [5] and in experiment [6] was “inactive” each time. The Potency entry in [8], in experiment [9], in experiment [12], in experiment [13], in experiment [14] and in experiment [16] was “inactive” throughout. The Potency entry in experiment [17] and in experiment [18] was “inactive” throughout. The call in experiment [7], in experiment [10], in experiment [11] and in experiment [15] was inactive.
For the molecule `CN(C)Cc1cc(CN(C)C)c(O)c(CN(C)C)c1`, the Potency entry in experiment [1], in experiment [2], in experiment [3], in experiment [4], in experiment [6] and in experiment [8] was “inactive” in each case. In addition, the Potency result in experiment [9], in experiment [19], in [13], in experiment [16], in experiment [17] and in experiment [18] was “inactive” throughout. The molecule was classed as inactive in experiment [10] and in [15].
In the case of `CCn1cc(C(=O)O)c(=O)c2ccc(C)nc21`, the Potency result in experiment [1], in experiment [2], in experiment [4], in experiment [5], in experiment [6] and in experiment [8] was “inactive” each time. Moreover, the Potency result in [9], in [12], in experiment [13], in experiment [14], in experiment [16] and in [17] was “inactive” in each case. The Potency entry in experiment [18] is “inactive”. The outcome in experiment [7], in experiment [10], in [11] and in experiment [20] was inactive.
As for `NC(=O)N1c2ccccc2C=Cc2ccccc21`, the Potency entry in experiment [1], in experiment [2], in experiment [4], in [5], in [6] and in [8] was “inactive” throughout. The Potency entry in [9], in experiment [19], in [12], in experiment [13], in experiment [14] and in experiment [16] was “inactive” throughout. In [17], the Potency entry is “inactive”. Besides, the outcome in [7], in [10] and in [11] was inactive.
With `C#C[C@]1(O)CC[C@H]2[C@@H]3CCc4cc(O)ccc4[C@H]3CC[C@@]21C`, the Potency entry in [1], in experiment [2], in [5], in experiment [6], in [9] and in experiment [13] was “inactive” in each case. The Potency result in [18] was “inactive”. Also, the outcome in experiment [7], in experiment [10] and in [20] was inactive. In addition, the Potency in experiment [16] is 54.1 µM (active) and inactive.
`NC(=O)NO`: the Potency result in [1], in experiment [2], in experiment [5], in experiment [6], in experiment [9] and in [12] was “inactive” in each case. Also, the Potency result in experiment [13], in [16] and in experiment [18] was “inactive” each time. Besides, the molecule was called inactive in [7], in experiment [10] and in experiment [11].
As to `Nc1cccc(N)c1`, the Potency entry in experiment [1], in experiment [2], in experiment [6], in experiment [8], in experiment [9] and in experiment [12] was “inactive” throughout. The Potency result in [13], in experiment [14] and in experiment [16] was “inactive” in each case. Further, the molecule was called inactive in experiment [7], in experiment [10] and in [11].
For `CCCCC/C(C=O)=C\c1ccccc1`, the Potency entry in experiment [1], in experiment [2], in [5], in [6], in experiment [8] and in experiment [9] was “inactive” in each case. In addition, the Potency result in experiment [19], in [12], in experiment [13], in experiment [14], in [16] and in [18] was “inactive” in each case. Moreover, the molecule was classed as inactive in [10], in experiment [11] and in experiment [20].
